# Source: PubChem (National Center for Advancing Translational Sciences (NCATS))
# Compounds with a hit are over-represented: about 3.7% of the library has one in this group of screens.
# A549 viability: A549 cytotoxicity, counter-screen for Nrf2 inhibitors. A549 ARE-Fluc cells, CellTiter-Fluor viability, 18-24 h. Potency, µM (highest dose often 46 µM), for inactives: at the highest dose activity change, negative = cytotoxicity, hits mostly inhibitors. hit rate 0.16% among 390,000; further: on the % scale 0 is the no-effect control and ±100 the full control effect
#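 Cytotoxicity counterscreen: CellTiter-Fluor fluorescence was measured in A549 ARE_Fluc cells after 18-24 h of compound exposure in a concentration series. The subsequent BugLite luminescent read reports ARE-luciferase activity.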
# Nrf2 block: blocks Nrf2 signaling; A549 ARE-Fluc reporter, luciferase luminescence, 18-24 h; Potency, µM (doses to about 46 µM), for inactives: top-dose activity change, negative = inhibition, hits mostly inhibitors; hit rate 2.1% among 360,000; AID 504444; further: on the % scale 0 is the no-effect control and ±100 the full control effect; nearly all actives have a fitted effect of over 60% in size
#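 A549 ARE_Fluc cells (5000/well, 5% FBS OPTI-MEM) pre-incubated 2 h, then treated with compounds 18-24 h at 37C/5% CO2 in concentration-response. CellTiter-Fluor viability read first; BugLite luciferase luminescence after 15 min at room temperature gives Nrf2 activity.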
# ELG1 repair inh: inhibitors of ELG1-dependent DNA repair in HEK293T cells. HEK293T ELG1-luciferase reporter, luminescence, 16 h; DNA damage induced by 5-fluorouridine. Potency, µM (titrated, usually from 46.1 µM), inactives show top-dose activity change, negative = inhibition, most hits filed as inhibitors. hit rate 2.3% among 330,000; further: on the % scale 0 is the no-effect control and ±100 the full control effect; nearly all actives have a fitted effect of over 55% in size
#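 Step one: seed 2,000 cells per well. Step two: pin-transfer compound or DMSO alongside 5-fluorouridine. Step three: incubate 16 hr, 37 °C, 5% CO2. Step four: add ONE-Glo, wait 30 min, read luminescence.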
# Nrf2 activator: activates Nrf2 signaling; AREc32 ARE-luciferase reporter (MCF7-derived line), luminescence, 24 h; Potency, µM (doses to about 46.1 µM), without a hit: at the highest dose activation, actives largely listed as activators; hit rate 0.31% among 410,000; AID 624171; further: % of control where 0% means no effect; nearly all actives have a fitted effect of over 65% in size
#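 Steps: seed AREc32_Fluc cells (1000/well, 5% FBS OPTI-MEM); incubate overnight at 37 deg C; add 23 nL compound; incubate 24 hr; add Steady-Glo; hold 30 min RT; read luminescence.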
# Active calls of the source: *; ? = inconclusive; · = no result given; ! = repeats disagree; [ ] = another dose, or the depositor's remark. The call rests on the fitted dose curve; in most records, active means well fitted curve in the direction sought with a large enough effect; inconclusive means small, poorly fitted or top-dose-only effect, or another doubt; inactive means no such curve, though single readings can be large; an effect the other way counts as inactive or inconclusive. Potency means the concentration at half of the fitted maximal effect.
SMILES,A549 viability,Nrf2 block,ELG1 repair inh,Nrf2 activator
Cc1ccc(CNC(=O)C2CCN(S(=O)(=O)c3cn(C)cn3)CC2)cc1,11%,·,·,-1%
COc1ccc(-n2cc(C(=O)Nc3cc(F)ccc3F)c3ccccc3c2=O)cc1,-3%,16%,·,2%
COc1ccc(OC)c(CCNC(=O)c2cnn(-c3ccc(C)cc3C)c2C2CCN(C(=O)OC(C)(C)C)CC2)c1,-29%,18µM*,·,0%
CN1C=C/C(=C\c2cc[n+](C)c3ccccc23)c2ccccc21,?,5.8µM*,?,-1%
COc1ccc(C(=O)NCC(c2cccs2)S(=O)(=O)c2ccc(F)c(C)c2)cc1 (stereo not drawn),-4%,·,·,5%
O=C(Cn1c(=O)[nH]c2ccccc2c1=O)N1CCN(Cc2ccc3c(c2)OCO3)CC1,-18%,?,23µM*,0%
Cc1ccc(C(=O)CSc2nc3ccccc3c(=O)n2-c2ccccc2)s1,-8%,-11%,18%,-1%
COC(=O)c1[nH]c2cc(OC)ccc2c1NC(=O)CN1CCOCC1,·,·,-23%,·
O=C(Nc1ccc2c(c1)OCO2)C1CCN(S(=O)(=O)c2ccc3c(c2)OCCO3)CC1,-7%,?,?,2%
CN(Cc1cccc(F)c1)C(=O)c1ccc(S(=O)(=O)N2CCOCC2)cc1,3%,-1%,8%,2%
COc1ccccc1N1CCN(c2nc3ccc(C)cc3n3nnnc23)CC1,16%,?,·,0%
COc1ccc(NS(=O)(=O)c2ccc(N3CCCC3)c(NC(=S)Nc3cccc(C)c3C)c2)cc1,-12%,-2%,?,0%
CN1CCN(c2nc(-c3ccccc3)nc(-c3ccccc3)c2C#N)CC1,-9%,-10%,?,0%
CCCc1nc(SCC(=O)N2CCc3ccccc3C2)c2ccccc2n1,?,23µM*,-22%,6%
C=CCNC(=S)N/N=C(\C)c1ccccn1,?,0.58µM*,0.18µM*,?
CCOC(=O)N1CCC(NC(=O)c2ccc3c(c2)sc2nc(-c4cccc(OC)c4)cn23)CC1,·,·,2.9µM*,·
Cc1ccc(-n2nc(C)c(C(=O)NCCCN3CCN(c4cccc(Cl)c4)CC3)c2-n2cccc2)cc1,?,16µM*,·,-1%
O=C1NC(=O)C([N+](=O)[O-])=C(O)C1=O,·,·,·,0%
CC(Cc1ccccc1)N1CCCC1=O (stereo not drawn),-2%,0%,·,0%
CCOc1cc(/C=C/c2cc(C(F)(F)F)[nH]c(=O)n2)ccc1O,?,21µM*,?,14%[9.22 µM]
O=C(Nc1cccnc1)c1cccc(NC(=O)c2ccco2)c1,-3%,-5%,-19%,18%
Cc1c(C(=O)NCCSCc2c(Cl)cccc2Cl)cccc1[N+](=O)[O-],-2%,9.2µM*,?,0%
CC(=O)Nc1ccc(S(=O)(=O)Nc2ccc(Cc3ccncc3)cc2)cc1,1%,?,-20%,0%
O=C1CC(c2ccccc2)CC(O)=C1C=Nc1ccccc1 (stereo not drawn),-3%,-25%,-10%,5%
Cc1ccc(CNC(=O)C(=O)NCCC2CCCCN2S(=O)(=O)c2ccc(C)cc2)cc1 (stereo not drawn),9%,?,?,4%
SMILES,A549 viability,Nrf2 block,ELG1 repair inh,Nrf2 activator
O=C(CSc1nc(=O)n(CCN2CCOCC2)c2c1CCC2)Nc1ccc(OC(F)(F)F)cc1,-1%,18µM*,?,2%
N#Cc1ccc(NC(=O)C2Cc3ccccc3CN2S(=O)(=O)c2ccc(F)cc2)cc1 (stereo not drawn),?,23µM*,·,6%
Cc1cccc(S(=O)(=O)C(C#N)c2nc3ccccc3nc2N2CC(C)OC(C)C2)c1 (stereo not drawn),-23%,16µM*,·,0%
CC(C)(C)c1ccc(C(=O)Nc2ccc(CN3CCS(=O)(=O)CC3)cc2)cc1,-11%,7.3µM*,7%,-1%
COC(=O)c1sc(NC(=S)NC(=O)c2cccc(Br)c2)nc1C,0%,21%,?,16µM*
COc1ccccc1Nc1nc(N)nc(CN2CCN(c3ccccc3F)CC2)n1,-6%,1%,-13%,1%
Fc1cccc(/C=N/Nc2ccccn2)c1,1%,?,?,7.1µM*
OC(c1ccc(F)cc1)c1nc(-c2ccoc2)cs1 (stereo not drawn),·,·,·,26%
CCOC(=O)c1c(C)nc2sc3c(=O)[nH]cnc3c2c1-c1ccc(OC)cc1,-3%,-1%,21µM*,2%
Nc1cc(-c2ccc(Br)cc2)[nH]n1,1%,14%,13µM*,2%
Clc1ccc(Nc2ncnc3ccc(Br)cc23)cc1,-10%,13µM*,?,4%
CCc1ccccc1S(=O)(=O)Cc1ccc(C(=O)NCc2ccc(Cl)cc2)o1,-1%,?,·,5%
CCCc1ccc(Oc2cc(N3CCOCC3)nc(-c3ccccc3)n2)cc1,-5%,-1%,·,0%
O=C(O)Cc1ccc2c(c1)Cc1cccnc1O2,·,·,·,0%
CN(C)c1ccc(C=c2c3ccccc3n3c2cc(-c2ccc(Cl)cc2)[n+]3C)cc1,?,?,·,26%
COc1ccc(CNc2nc3ccccc3n2Cc2ccc(Cl)cc2)cc1OC,-16%,23µM*,-13%,4%
Fc1cccc(Cl)c1Cc1noc(/C=C/c2ccccc2)n1,0%,?,?,16µM*
C=CCn1c(C)cc(C(=O)CN2C(=O)c3ccccc3S2(=O)=O)c1C,5%,0.65µM*,?,-3%
C[C@@H](CN=[N+]=[N-])CN1CC[C@H](C(C)(C)C)CCC1=O,-2%,12%,-11%,0%
O=C(Nc1cccc(C(F)(F)F)c1)C1CCN(S(=O)(=O)c2cccc3nsnc23)CC1,-4%,21µM*,·,8%
O=C(NC1CCCCC1)c1ccc([N+](=O)[O-])cc1,3%,25%,·,1%
COc1cccc(CNc2ccc3[nH]c(=O)[nH]c3c2)c1OCc1ccccc1F,4%,-7%,9.2µM*,15%
CCn1ncc(C2=NOC(C(=O)Nc3c(C)nn(Cc4ccc(F)cc4)c3C)C2)c1C (stereo not drawn),-5%,?,15µM*,-1%
CC(C)(C)OC(=O)Cc1nnc(-c2nc3ccccc3[nH]2)s1,-3%,?,·,·
CCOC(=O)c1sc(NN=C(C(=O)OC)C(=O)OC)c(C(=O)OCC)c1C,-6%,-24%,?,0%
COCCCn1c(SCc2nnc(-c3ccc(OC)c(OC)c3)o2)nc2ccccc2c1=O,-7%,?,12µM*,-1%
CCCCOc1c(Cl)cc(C(=O)N(Cc2ccc(C)o2)C2CCS(=O)(=O)C2)cc1Cl (stereo not drawn),-2%,-13%,·,0%
